Only some compounds are listed: those with a hit (about 8.6% of all), similar ones and a draw of the others.
LASV entry inh: inhibitors of Lassa virus binding or entry into cells; Lassa virus pseudotyped entry inhibition, cell-based qHTS; Potency, µM (top dose mostly 49.2 µM), most hits filed as inhibitors; hit rate 4.1% among 18,000
Marburg entry: Marburg virus entry inhibition. Potency, µM (doses to about 49.2 µM), actives largely listed as inhibitors. Marburg virus pseudotype entry/binding inhibition, cell-based. hit rate 6.5% among 18,000
Each line names hits and unclear results; the compound was inactive in the other large screens; ! = a repeat was not active. Calls come from the whole dose curve; tested in HEK293 cells.

CCCCC/C=C\C/C=C\CCCCCCCCCC(=O)NCCCC(=O)O	none
CC[N+](CC)(CC)CCOc1cccc(OCC[N+](CC)(CC)CC)c1OCC[N+](CC)(CC)CC	none
COc1ccc2[nH]cc(CCO)c2c1	none
CN[C@@H]1CCc2[nH]c3ccc(C(N)=O)cc3c2C1	none
COc1cc(N)c(Cl)cc1C(=O)OCCN1CCCCC1	none
O=S1(=O)CCSCCN1Cc1ccccc1Br	none
COc1ccc(CNc2ncncc2-c2ccc3c(c2)OCO3)c(OC)c1	none
Cc1cc(O)cc(C)c1C=Cc1cncc(C(=O)OC(C)(C)C)c1	none (no result: LASV entry inh)
NCCNC(=O)c1ccc(Cl)cn1	none
COC(=O)[C@H](CC(C)C)NC(=O)c1ccc(NC[C@@H](N)CS)cc1-c1cccc2ccccc12	LASV entry inh 11µM, Marburg entry 11µM
CC(C)[C@H]1C(=O)N2CCC[C@H]2[C@]2(O)O[C@](NC(=O)[C@@H]3C[C@@H]4c5cccc6[nH]cc(c56)C[C@H]4N(C)C3)(C(C)C)C(=O)N12	Marburg entry 7.08µM
CC(=O)C[C@@H](c1ccccc1)c1c(O)c2ccccc2oc1=O	none
CC(C)C1C(=O)N(Cc2cn(CC3CCCCC3)nn2)CCS(=O)(=O)N1Cc1ccc(-c2ccc(F)nc2)cc1 (stereo not drawn)	LASV entry inh 20µM, Marburg entry inconclusive
CCc1nc2cc(C(=O)N3CCC[C@H]3C(=O)OC)cc(NC(=O)c3ccccc3OC)c2n1C	Marburg entry inconclusive
O=C(N[C@H]1CN2CCC1CC2)c1ccc(Cl)cc1	Marburg entry inconclusive
CC(C)=CCCC1(C)C=Cc2c(O)c3c(c(CC=C(C)C)c2O1)OC12C(=CC4CC1C(C)(C)OC2(C/C=C(/C)C(=O)O)C4O)C3=O (stereo not drawn)	LASV entry inh 4.47µM, Marburg entry 3.55µM
CC1=C(/C=C/C(C)=C/C=C/C(C)=C/C(=O)Nc2ccc(O)cc2)C(C)(C)CCC1	LASV entry inh 7.1µM!, Marburg entry inconclusive
CCc1nc(CN2CCOc3ccc(C(O)C4CCCCC4)cc3C2)c(C)[nH]1 (stereo not drawn)	LASV entry inh inconclusive, Marburg entry 13µM
CC1(C)CN(Cc2cccnc2)C(=O)[C@@H]1CC(=O)Nc1ccc(Br)cc1	Marburg entry inconclusive
CCC(O)CNC(=O)c1cnn(-c2ncc3c(n2)-c2ccc(OC)cc2CC3)c1C1CC1 (stereo not drawn)	none
Cc1cc(C)nc(S[C@@H]2C[C@@H](C(=O)N3CCCN(C)CC3)N(Cc3cc(F)ccc3F)C2)n1	none
NC(=O)c1ncn(C2OC(CO)C(O)C2O)c1N (stereo not drawn)	none
COc1cc(C)c(CN2C[C@H](Sc3ccccn3)C[C@H]2C(=O)N(C)C)cc1C	none
Cc1ccc2c(-c3ccnc(Nc4ccc5c(c4)OCCO5)n3)c(-c3ccc(C(F)(F)F)cc3)nn2n1	Marburg entry 16µM (no result: LASV entry inh)
COc1ccccc1CNc1ncncc1-c1ccc(N(C)C)cc1	none
COCc1c(C(=O)N2CCN(c3ccccc3O)CC2)cnn1-c1nccc(-c2cccs2)n1	LASV entry inh inconclusive
Cc1cc(-c2ccc(N=Nc3ccc4c(S(=O)(=O)O)cc(S(=O)(=O)O)c(N)c4c3O)c(C)c2)ccc1N=Nc1ccc2c(S(=O)(=O)O)cc(S(=O)(=O)O)c(N)c2c1O	LASV entry inh inconclusive
CCCCCCN1C[C@H](O)[C@@H](n2cc(C3CC3)nn2)C[C@H]1c1ccc(Cl)cc1	Marburg entry inconclusive
COc1cc(O)cc(/C=C/c2ccccc2)c1	none
COc1cccc([C@@H]2Oc3ccc(Br)cc3C(=O)[C@H]2OC(=O)N[C@H]2CCCc3ccccc32)c1	none
CCCCN1CC(COCc2ccccc2)Oc2cccc(Oc3ccc(C)cc3)c2S1(=O)=O (stereo not drawn)	none (no result: LASV entry inh)
COc1ccc2c(c1)-c1nc(-n3ncc(C(=O)N(C)CC4CCCN(C)C4)c3C)ncc1CC2 (stereo not drawn)	Marburg entry inconclusive
CC[C@@H]1OC(=O)[C@H](C)[C@H](O[C@@H]2C[C@](C)(OC)[C@H](O)[C@H](C)O2)[C@H](C)[C@H](O[C@@H]2O[C@@H](C)C[C@@H](N(C)C)[C@@H]2O)[C@](C)(O)C[C@H](C)C(=O)[C@H](C)[C@H](O)[C@]1(C)O	none
COc1cccc([C@@H]2Oc3ccc(Br)cc3[C@H](O)[C@H]2O)c1	none
CC12C=CC(=O)C=C1CCC1C2=CCC2(C)C1CC[C@@H]2C(=O)CN1CCN(c2cc(N3CCCC3)nc(N3CCCC3)n2)CC1 (stereo partly drawn)	Marburg entry 17.8µM!
NC(C(=O)O)C(CC(=O)O)c1ccc(Cl)cc1 (stereo not drawn)	none
Clc1cccc(Nc2nnc(-c3ccccc3)c3ccccc23)c1	LASV entry inh 3.5µM, Marburg entry 7.1µM!
CC(=O)[C@@]1(O)[C@H](O)CC2C3CCC4CC(O)CC[C@]4(C)C3CC[C@@]21C (stereo partly drawn)	none
Nc1nc(=S)c2ncn([C@H]3O[C@@H](CO)[C@@H](O)[C@@H]3O)c2[nH]1	LASV entry inh inconclusive, Marburg entry 2µM
CCC(=O)c1ccc2c(c1)N(CCCN1CCN(CCO)CC1)c1ccccc1S2	LASV entry inh 14µM, Marburg entry 10µM
O=C(Nc1ccc([N+](=O)[O-])cc1Cl)c1cc(Cl)ccc1O	LASV entry inh 1.1µM, Marburg entry 5µM!
Nc1ccc(CCN2CCN(c3cccc(C(F)(F)F)c3)CC2)cc1	LASV entry inh inconclusive
CCCCCCCCCCCCCCCCCCOCC(COP(=O)([O-])OCC[N+](C)(C)C)OC (stereo not drawn)	none
O=C(O)C1=CC(=C(c2ccc(O)c(C(=O)O)c2)c2ccc(O)c(C(=O)O)c2)C=CC1=O	Marburg entry 0.44µM
CC(C)c1nc(CN(C)C(=O)N[C@H](C(=O)N[C@@H](Cc2ccccc2)C[C@H](O)[C@H](Cc2ccccc2)NC(=O)OCc2cncs2)C(C)C)cs1	LASV entry inh 7.1µM!, Marburg entry inconclusive
C[C@@H]1CC2=CCCC2[C@]2(O1)C(=O)N(Cc1ccc(Br)cc1)c1cccc(Br)c12 (stereo partly drawn)	none (no result: LASV entry inh)
COC(=O)N1C(C)=Cc2ccccc2C1CC(C)=CC(C)=O (stereo not drawn)	none
CC(C)C[C@H](NC(=O)[C@H](CC(C)C)NC(=O)[C@H](Cc1ccccc1)NC(=O)[C@@H](N)CO)C(=O)N[C@@H](CCCN=C(N)N)C(=O)N[C@@H](CC(N)=O)C(=O)O	none
c1ccc(-c2nc(-c3cccc4ccccc34)c(Nc3ccc4ccccc4c3)o2)cc1	none
N#CC(C#N)=Cc1ccc(O)c(O)c1	none
CC=COC(=O)N[C@@H](c1ccccc1)[C@]1(C(C)=O)CCCC1=O	none (no result: LASV entry inh)
CC(=O)[C@@]1(O)CC[C@H]2[C@@H]3C=C(Cl)C4=CC(=O)CC[C@]4(C)[C@H]3CC[C@@]21C	none
CCOc1ccc2c(-c3ccnc(Nc4cccc(C(F)(F)F)c4)n3)cnn2n1	Marburg entry 8.9µM (no result: LASV entry inh)
CC(=O)[O][Hg][c]1ccccc1	LASV entry inh 0.501µM, Marburg entry inconclusive
CCCCC(C)/C=C(C)/C=C(\C)C(=O)NC1=CC(O)(/C=C/C=C/C=C/C(=O)NC2=C(O)CCC2=O)C2OC2C1=O (stereo not drawn)	LASV entry inh 7.1µM, Marburg entry 3.2µM
COC(=O)c1cc(CNC(=O)c2cccc(F)c2)cc(NC(=O)c2ccccc2OC)c1	LASV entry inh inconclusive, Marburg entry 141µM
C=C[C@]1(C)C[C@@H](OC(=O)CSC(C)(C)CNC(=O)[C@H](N)C(C)C)[C@]2(C)[C@H](C)CC[C@]3(CCC(=O)[C@H]32)[C@@H](C)[C@@H]1O	Marburg entry 13µM
C[C@@]12CC3CC(N)(C1)C[C@@](C)(C3)C2	Marburg entry inconclusive
CCN1C(=NCCCCO)NC(c2cccc(C(F)(F)F)c2)C(C(=O)OC)=C1C (stereo not drawn)	none
COc1ccc(CN2CCOc3c(cc(-c4ccc(OC)nn4)cc3OC)C2)c(O)c1	none
CCCCC/C=C\CCC(=O)N[C@H]1[C@H](Oc2c3cc4cc2Oc2ccc(cc2Cl)[C@@H](O[C@@H]2O[C@H](CO)[C@@H](O)[C@H](O)[C@H]2NC(C)=O)[C@@H]2NC(=O)[C@H](NC(=O)[C@@H]4NC(=O)[C@H]4NC(=O)[C@@H](Cc5ccc(c(Cl)c5)O3)NC(=O)[C@H](N)c3ccc(O)c(c3)Oc3cc(O)cc4c3)c3ccc(O)c(c3)-c3c(O[C@H]4O[C@H](CO)[C@@H](O)[C@H](O)[C@@H]4O)cc(O)cc3[C@@H](C(=O)O)NC2=O)O[C@H](CO)[C@@H](O)[C@@H]1O	Marburg entry inconclusive
COC(=O)[C@]12CCC(C)(C)C[C@H]1[C@H]1C(=O)C=C3[C@@]4(C)C=C(C#N)C(=O)C(C)(C)[C@@H]4CC[C@@]3(C)[C@]1(C)CC2	LASV entry inh 3.55µM, Marburg entry 3.16µM
COc1ccccc1N1CCNCC1	none
FC(F)(F)c1cccc(C2=CCN(CCc3ccc4ccccc4c3)CC2)c1	none

From PubChem BioAssay
